# Compound activity as filed in PubChem.
# dFosB act – activators of mouse delta FosB homodimer; P13346; activation, % at 25 µM; hit rate 0.99% among 340,000; AID 493131; purified delta FosB, TAMRA-CDK5 oligo fluorescence polarization; percent of positive-control signal above neutral wells;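 active means mean activation above about 17%, with every replicate also reaching it, limit read from the data, passing the limit was not always enough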
# Target sequence (P13346 whole entry, looked up): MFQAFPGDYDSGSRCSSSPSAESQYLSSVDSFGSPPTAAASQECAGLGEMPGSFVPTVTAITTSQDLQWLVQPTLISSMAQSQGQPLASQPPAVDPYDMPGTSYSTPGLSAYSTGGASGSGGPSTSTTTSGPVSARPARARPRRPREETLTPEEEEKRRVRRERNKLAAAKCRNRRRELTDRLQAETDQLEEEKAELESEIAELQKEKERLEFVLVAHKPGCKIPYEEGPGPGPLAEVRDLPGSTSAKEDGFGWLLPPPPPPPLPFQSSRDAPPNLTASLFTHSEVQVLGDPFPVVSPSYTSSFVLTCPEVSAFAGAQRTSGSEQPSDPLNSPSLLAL
# HSF1 inh – HSF1 inhibition; NIH3T3-HGL HSE-luciferase, MG132-induced, luminescence 8 h; hits give low values; activity change, negative = inhibition, % at 7.5 µM (by protocol); hit rate 0.77% among 300,000;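 active means more than half of replicate wells show activity change below -50%, luminescence cut by over half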;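 further: luciferase reports HSF-1 transcriptional activity via heat shock element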
# MPTP block – blocks calcium-induced mitochondrial swelling | AID 602449 | isolated mouse mitochondria, Ca2+ swelling absorbance, 30 min | hit rate 1.4% among 360,000 | inhibition, % at 10 µM;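 active means inhibition of 50% or more, scaled per plate between neutral and stimulator controls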
# HSF1 activator – increases HSF-1 driven luciferase reporter signal; hit rate 1.7% among 300,000; NIH3T3-HGL HSF-1 luciferase reporter, MG132, 8 h; 100% = twice DMSO control signal; AID 504408; activation, % at 9 µM;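 active means mean replicate activation of at least 50% with a set share of replicates each reaching 50%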
# Platelet DG rel – modulates dense granule release in human platelets. human platelet-rich plasma, SFLLRN dense granule ATP release, luminescence. inhibition, %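 (compounds screened at 7.5 µM in platelet-rich plasma)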. hit rate 0.22% among 300,000;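 active means mean replicate score, as percent of positive control, at or above 50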
# HSP90 refold inh – HSP90 refolding inhibition in rabbit reticulocyte lysate. luciferase refolding luminescence, 3 h. inhibition, % at 5.6 µM. hit rate 0.91% among 290,000. AID 1789;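 active means inhibition above the screen-wide mean plus 3 SD, computed separately per campaign, cut at about 16% in these data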;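 further: inhibitors lower the luminescence because luciferase stays unfolded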
# Hits are given with their value; . = inactive; / = no result given. This is a sample that favours compounds with a hit; in the whole collection about 4.9% have one here.
SMILES,dFosB act,HSF1 inh,MPTP block,HSF1 activator,Platelet DG rel,HSP90 refold inh
O/N=C/c1ccc(OCc2ccccc2)c(Br)c1,.,.,.,66,.,.
Nc1ncnc2c1ncn2C1OCC(O)C1O (stereo not drawn),/,/,.,/,/,/
CCOc1ccc(OCc2ccc(C(=O)NC(C)(C)C)o2)cc1,.,.,.,.,.,.
COc1cc2c(cc1OC)C1=NC(=O)CN1C(SCc1ccccc1)=N2,.,/,.,/,/,.
C[C@@H]1CN([C@H](C)CO)C(=O)CCCn2cc(nn2)CO[C@H]1CN(C)S(=O)(=O)c1ccc2ccccc2c1,/,/,.,/,/,/
CN(C)c1ccc(/C=N/NC(=O)c2ccc3c(c2)OCO3)cc1,.,.,.,.,.,.
COc1ccc(CN2C[C@H](Cc3ccccc3)[C@@H](CC(=O)Nc3ccccc3)C2=O)cc1,.,.,/,.,.,.
CCCc1cc(=O)oc2cc(C)cc(OCC(=O)NCCCn3ccnc3)c12,.,-76,.,.,.,.
Cc1ccccc1-c1nc(CS(=O)(=O)CC(=O)N2CCOCC2)c(C)o1,.,.,.,.,.,.
CCc1[nH]nc(C(=O)N2CCCC(N3CCN(c4ccccc4C)CC3)C2)c1C (stereo not drawn),.,.,.,.,.,.
Cn1c(SCC(=O)NCc2ccco2)nnc1-c1cccs1,.,.,.,55,.,.
COc1cccc2oc3ccc(C#Cc4ccccn4)cc3c(=O)c12,.,.,.,61,62,17
CC(Oc1cc2oc(=O)c3c(c2cc1Cl)CCC3)C(=O)NCCCn1ccnc1 (stereo not drawn),.,.,.,.,.,.
c1cncc(CN=C2Nc3ccccc3CS2)c1,.,.,.,.,.,.
COCC(C)NC(=O)c1ccc2nc(-c3ccccc3)c(-c3ccccc3)nc2c1 (stereo not drawn),.,-81,.,.,.,.
CCOC(=O)c1c(NC(=O)C(C)OC(=O)c2ccc(NC(=O)CC#N)cc2)sc2c1CCCC2 (stereo not drawn),.,.,.,.,.,/
Cc1cc(Nc2ccc(C)c(C)c2)c2ccccc2n1,.,.,.,.,.,.
OC12CCCCC1C(c1ccc3c(c1)OCO3)N(Cc1ccc(F)cc1)CC2 (stereo not drawn),.,.,.,54.3,.,.
O=C(Nc1cccc([N+](=O)[O-])c1)c1[nH]ncc1Cl,.,.,.,52.0,.,.
O=C(/C=C/c1ccc2c(c1)OCO2)c1ccc[nH]1,.,.,.,62.3,.,.
CC(C)Cc1ccc(C#N)c(SCC(N)=O)n1,.,-58.5,.,.,.,.
CCn1cc(/C=C(\NC(=O)c2ccccc2)C(=O)NCCN2CCOCC2)c2ccccc21,/,/,.,/,/,/
CC(=O)N1CCC(C(=O)N2CCN(S(=O)(=O)c3ccc(F)cc3)CC2)CC1,.,.,.,.,.,.
C#CCN(C(=O)c1ccc(OC2CCN(Cc3ccccn3)CC2)cc1)C1CCCCC1,.,.,.,.,.,.
N#Cc1ccc(OCCN2CCc3ccccc3C2)cc1,.,.,.,85,.,/
SMILES,dFosB act,HSF1 inh,MPTP block,HSF1 activator,Platelet DG rel,HSP90 refold inh
OC[C@@H]1CN(Cc2cccs2)C[C@H](n2cnc3c(N4CCN(c5ccccc5)CC4)ncnc32)O1,/,/,.,/,/,/
Cc1ccc(OC(=O)COc2ccccc2)c(-n2nc3ccccc3n2)c1,.,.,.,51.1,.,.
O=[N+]([O-])c1ccc2oc(C3CCCCC3)nc2c1,.,.,.,.,.,.
CCc1ccc(NC(=S)Nc2ccc(S(=O)(=O)Nc3ncccn3)cc2)cc1,.,-55.6,.,.,.,.
Cc1[nH]c(=S)c(C#N)c(C)c1CCC#N,.,.,.,.,76,.
O=C(CSc1nnc(CNc2ccc(Cl)cc2)n1Cc1ccccc1)NCc1ccco1,.,.,.,63,.,.
Cc1cccc(S(=O)(=O)NCCNS(=O)(=O)c2cccc(C)c2)c1,.,.,.,.,.,.
Cc1ccc(OCC(O)CN2CCN(c3ccccc3)CC2)cc1 (stereo not drawn),.,.,.,.,.,.
COc1ccc(N2C(=O)CC(NNc3ncc(Cl)cc3Cl)C2=O)cc1 (stereo not drawn),.,-60,.,.,.,.
O=C(COC(=O)c1cc(S(=O)(=O)N2CCCC2)ccc1O)Nc1ccc(S(=O)(=O)N2CCOCC2)cc1,.,.,.,.,.,.
CN1CCc2[nH]c3ccc(C(=O)NN)cc3c2C1,20,.,.,.,.,.
Clc1ccc(CN=C2Nc3ccccc3CS2)cc1,.,.,.,65.8,.,.
Cc1csc(SCc2nnc(-c3ccc(Cl)cc3)o2)n1,.,.,.,58.9,.,.
CSc1ccccc1NC(=O)c1ccc(N2CC3CC(C2)c2cccc(=O)n2C3)c(NC(=O)c2cccnc2)c1 (stereo not drawn),.,.,.,.,.,.
Cc1sc2ncnc(SCC(=O)N3c4ccccc4Sc4ccc(Cl)cc43)c2c1C,.,.,.,.,.,.
CCOc1ccc(CNC(=O)CCS(=O)(=O)c2ccc3c(c2)oc(=O)n3C)cc1,.,-76,.,.,.,.
CCc1ccc(CN(C)C(=O)c2cc(COc3ccc(OC)cc3Cl)on2)nc1,.,.,.,56,.,.
Cc1c2c(nc3ccccc13)CCC(C(C)(C)C)C2 (stereo not drawn),.,.,.,56.9,.,.
Cc1nc(C)c(-c2ccc(SCc3ccccc3F)nn2)s1,.,.,.,.,.,.
O=C1NC[C@@H](CCCCN2C[C@H](Cc3ccc(O)cc3)N(Cc3ccccc3)C(=O)C2=O)N(CCC2CCCCC2)C1=O,/,/,.,/,/,/
Cc1cc(NC(=O)CN2C(=O)/C(=C/c3ccc(C(C)C)cc3)SC2=S)no1,/,/,.,/,/,/
CCN1C/C(=C/c2ccc(OC)c(O)c2)C(=O)/C(=C/c2ccc(OC)c(O)c2)C1,.,-79,.,.,.,.
Cn1c(O)c(/C=N/Nc2ccccc2)c(=O)n(C)c1=O,.,.,.,.,.,16
Cn1nc(C(=O)NNC(=O)Cc2ccc(S(=O)(=O)N3CCOCC3)s2)c2ccccc2c1=O,.,/,.,/,/,/
Cc1ccc(CCNC(=O)c2cccc(N3CCCC3=O)c2)cc1,.,.,.,.,.,.
SMILES,dFosB act,HSF1 inh,MPTP block,HSF1 activator,Platelet DG rel,HSP90 refold inh
CCN(Cc1cccc(F)c1)C(=O)c1ccc2ccccc2n1,.,.,.,.,.,.
O=c1c2ccccc2oc2cc(C#Cc3ccccn3)ccc12,.,.,.,63,.,/
Cc1nn(-c2ccccc2)c(Cl)c1/C=N/NC(=O)c1cccc(S(=O)(=O)N2CCCC2)c1,.,.,.,.,.,.
Cc1cc2cc(CCNC(=O)c3cccs3)c(=O)[nH]c2cc1C,.,.,.,58,.,.
Cc1nnc(-c2cnn(-c3ccccc3)c2N)n1Cc1cccc(C(F)(F)F)c1,.,-60,.,.,.,.
O=C(NCc1ccco1)c1cc(-c2ccccc2)on1,.,.,.,.,.,.
O=C(COC(=O)c1ccccc1C(=O)c1ccc(Cl)cc1)NCCc1ccccc1,.,.,.,.,.,.
Cc1ccc(NC(=O)COC(=O)c2ccc(-n3cccn3)cc2)cc1C,.,/,.,/,/,/
COc1ccccc1C(=O)NC1CCSc2ccccc21 (stereo not drawn),.,.,.,63,.,.
CC(C)CCN(CCC(C)C)C(=O)Cc1c(O)c2ccccc2[nH]c1=O,.,.,.,53.0,.,.
CC(C)(C)NC(=O)NC(=O)COC(=O)c1cccc(NS(=O)(=O)c2ccc(F)c(F)c2)c1,.,.,.,.,.,.
Cc1cccc2c(N)c3c(nc12)CCCC3 (tested in a mixture with another compound),.,/,.,/,/,.
